Compound activity from PubChem BioAssay.
HepG2 viability – HepG2 cytotoxicity, counter-screen for TGF-b inhibitors. Potency, µM (highest dose often 46.1 µM), inactives show at the top dose activity change, negative = cytotoxicity, usual class: cytotoxic. HepG2 CAGA-GFP viability, ATP luminescence, 18 h. 410,000 tested, 0.76% active; further: potency means the concentration at half of the fitted maximal effect
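CellTiter-Glo luminescence gave cytotoxicity after 18 hours at 37 degrees C. The cells were HepG2 CAGA-GFP in 1% FBS DMEM, stimulated with 500 pg/mL TGF-beta after compound addition. %Activity was normalised to no-cell wells (complete cell-killing) and DMSO (no toxicity), and curves were fitted and classified.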
TGFb inhibitor – blocks TGF-b signaling; HepG2 CAGA-GFP TGF-b/SMAD3 reporter, GFP fluorescence, 18 h; TGF-beta stimulated, 500 pg/mL final; Potency, µM (doses to about 46.1 µM), inactives show at the top dose activity, negative = inhibition, actives largely listed as inhibitors; 410,000 tested, 1.2% active; further: potency means the concentration at half of the fitted maximal effect; on the % scale 0 is the no-effect control and ±100 the full control effect; nearly all actives have a fitted effect of over 65% in size
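HEPG2 CAGA-GFP cells (1000/well, DMEM with 1% FBS) were pre-incubated 2 h at 37 degrees C, given compound by pin tool, then stimulated with TGF-beta at 500 pg/mL final for 18 h before per-cell GFP fluorescence imaging.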
TDP1 cell noCPT – qHTS for Inhibitors of human tyrosyl-DNA phosphodiesterase 1 (TDP1): qHTS in cells in absence of CPT | Potency, µM (top dose mostly 46.2 µM), inactives show at the highest dose activity change, negative = growth inhibition, actives largely listed as inhibitors | 420,000 tested, 15% active | DT40 Tdp1-/- hTDP1 cells, no CPT, ATP luminescence, 48 h; further: potency means the concentration at half of the fitted maximal effect; on the % scale 0 is the no-effect control and ±100 the full control effect; nearly all actives have a fitted effect of over 55% in size
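Cells were dispensed at 400 per well, compounds added by pin tool, plates incubated ≥48 hr at 37 °C, then CellTiter-Glo added for 30 min at room temperature before luminescence reading. Line: DT40 Tdp1-/- complemented with hTDP1; camptothecin omitted.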
DT40 TDP1 CPT – growth inhibition of DT40 Tdp1-/-;hTDP1 cells with camptothecin (screen for TDP1 inhibitors); chicken DT40 Tdp1-/-;hTDP1 cells + 20 nM CPT, ATP luminescence, 48 h; Potency, µM (series often up to 46.2 µM), inactives show at the highest dose activity change, negative = growth inhibition, usual class: inhibitors; 420,000 tested, 12% active; AID 686979; further: potency means the concentration at half of the fitted maximal effect; on the % scale 0 is the no-effect control and ±100 the full control effect; nearly all actives have a fitted effect of over 55% in size
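Chicken DT40 Tdp1-/- cells complemented with human TDP1, 400 cells/well, exposed to compounds plus 20 nM camptothecin for at least 48 h at 37 C; viability read as ATP content by CellTiter-Glo luminescence.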
TDP1 block – blocks human tyrosyl-DNA phosphodiesterase 1 | recombinant TDP1, AlphaScreen DNA substrate cleavage | Potency, µM (series often up to 130 µM), for inactives: at the top dose activity change, negative = inhibition, most hits filed as inhibitors | 350,000 tested, 0.28% active | AID 485290 | Q9NUW8; further: potency means the concentration at half of the fitted maximal effect; on the % scale 0 is the no-effect control and ±100 the full control effect; nearly all actives have a fitted effect of over 40% in size
Target sequence (Q9NUW8 whole entry, looked up): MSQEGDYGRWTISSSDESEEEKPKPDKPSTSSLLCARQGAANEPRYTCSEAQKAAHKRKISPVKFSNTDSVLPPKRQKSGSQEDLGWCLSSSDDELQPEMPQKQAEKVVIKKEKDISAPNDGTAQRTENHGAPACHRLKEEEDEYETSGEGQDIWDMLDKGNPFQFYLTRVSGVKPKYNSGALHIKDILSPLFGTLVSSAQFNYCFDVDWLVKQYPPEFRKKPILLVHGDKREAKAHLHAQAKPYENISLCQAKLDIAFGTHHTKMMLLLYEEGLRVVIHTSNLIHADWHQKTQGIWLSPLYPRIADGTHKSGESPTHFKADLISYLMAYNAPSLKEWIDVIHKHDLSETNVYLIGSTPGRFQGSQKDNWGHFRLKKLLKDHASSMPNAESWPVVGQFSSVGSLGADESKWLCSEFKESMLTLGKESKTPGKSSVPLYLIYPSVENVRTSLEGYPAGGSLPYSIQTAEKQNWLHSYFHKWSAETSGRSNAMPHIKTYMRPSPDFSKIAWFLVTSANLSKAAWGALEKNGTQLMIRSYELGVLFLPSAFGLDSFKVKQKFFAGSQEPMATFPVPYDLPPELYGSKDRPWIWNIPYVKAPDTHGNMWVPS
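E. coli-derived human Tdp1, 1 nM final. Cpd preinc 15 min RT; substrate 15 nM final, 5 min RT; AS bead mix 10 ug/ml final, 10 min RT. Signal loss = tyrosine-FITC cleavage. No-enzyme wells = max signal.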
IL-1B inflam inh – inflammasome signaling inhibition, IL-1 beta readout | activity change, % at 57.5 µM | 360,000 tested, 4.7% active | THP-1 LPS/ATP IL-1B secretion, AlphaLISA, 16 h; hits give low values; in the data active means activity change below about -50%; inconclusive means mostly about -30% to -49%; further: on the % scale 0 is the no-effect control and ±100 the full control effect
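Secreted IL-1B measured by AlphaLISA bead assay after 16 h compound exposure of THP-1 cells; compounds (final up to 57.5 uM) added 1 h before LPS (250 ng/mL) and ATP (1.25 mM) stimulation; lower signal means less secretion.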
An asterisk follows results filed as active; ? = inconclusive; . = no result given; ! = not confirmed by another sample; [ ] = remark or other dose. A selection: hits, their analogues and other compounds. The true share with any hit is near 19%. Unless noted, the call rests on the fitted dose curve; in most records, active means well fitted curve in the direction sought with a large enough effect; inconclusive means small, poorly fitted or top-dose-only effect, or another doubt; inactive means no such curve, though single readings can be large; an effect the other way counts as inactive or inconclusive.

SMILES | HepG2 viability | TGFb inhibitor | TDP1 cell noCPT | DT40 TDP1 CPT | TDP1 block | IL-1B inflam inh
C[C@]12CCC(=O)C=C1CC[C@@H]1[C@@H]2CC[C@]2(C)C(=O)CC[C@@H]12 | -20% | 9% | 18µM*! | ? | 9% | 5
CCOC(=O)C(NC(=O)CC)(Nc1ccc(C(O)(C(=O)OCC)C(F)(F)F)cc1C)C(F)(F)F (stereo not drawn) | -15% | 2% | -13% | -18% | 0% | -25
CCN1/C(=C\C=C\C2=[N+](CC)c3ccccc3C2(C)C)C(C)(C)c2ccccc21 | -62% | ? | 0.15µM* | 0.092µM* | 8% | -98*
CCBr | . | . | . | . | 4% | .
O=C1Nc2ccccc2C2(CCN(CCc3ccc(C(F)(F)F)cc3)CC2)O1 | . | . | . | . | 10% | .
CC12CC(=O)C3C(CCC4CC(=O)C=CC43C)C1CCC2=O (stereo not drawn) | 0% | 23% | ? | -21% | . | -93*
C=CCSc1nc2c(c(-c3ccsc3)c1C#N)CN(C)CC2 | -2% | -22% | 18µM* | ? | . | -11
COc1cccc(CN2CCN(C(=O)COc3ccc4ccccc4c3)CC2)c1 | -13% | -14% | ? | ? | 2% | 5
Cc1ccc2oc(=O)c(-c3nc4ccc(C)cc4[nH]3)cc2c1 | -9% | 6% | -29% | ? | 5% | .
CCS(=O)(=O)NC(C)c1nnc2n1-c1ccc(Br)cc1C(c1ccccc1Cl)=NC2 (stereo not drawn) | -9% | -7% | -24% | -8% | . | 38
Cc1ccc(/C=N/n2c(-c3ccccc3)csc2=S)cc1 | . | . | ? | 15µM* | . | .
ClC=C(Cl)Cl | . | . | 14% | 6% | 0% | .
C=C1C2C[C@]3(C4CC5[C@@]6(C)CC[C@H](O)[C@@]5(C3CC2=O)C4[N+]([O-])(CC)C6)[C@@H]1O (stereo partly drawn) | . | . | -8%[9.04 µM] | 12%[9.04 µM] | 6% | .
Cn1c(C(=O)N2CCN(c3nc4ccccc4s3)CC2)cc2sccc21 | -8% | 1% | ? | 23µM* | 2% | -12
CC[C@H]1CN(C)CCc2c([nH]c3ccccc23)C(=O)C[C@@H]1/C(=C\OC)C(=O)OC | -14% | 2% | -19% | 29µM* | . | -7
CC(=O)NC(Cc1ccc(N(CCCl)CCCl)cc1)C(=O)NC(CC(C)C)C(=O)O (stereo not drawn) | 1% | -4% | 15µM* | ? | -5% | 0
CC(C)[C@@]1(NC(=O)[C@@H]2C[C@H]3c4cccc5[nH]cc(c45)C[C@@H]3N(C)C2)O[C@]2(O)[C@H]3CCCN3C(=O)CN2C1=O | . | . | . | . | 11%[21 µM] | .
CC[C@H]1C(=O)OC[C@H]1Cc1cncn1C | . | . | . | . | 13%[21 µM] | .
O=C1NCCOC(=O)[C@@H](Cc2ccc(F)cc2)CC/C=C/C[C@H]1CC(=O)N(CCO)Cc1ccccc1 | -20% | -19% | ? | 21µM* | 2% | 0
CCN(CC)c1ccc(N=Cc2c(O)n(Cc3ccccc3)c(=O)[nH]c2=O)cc1 | 2% | 30% | 9.2µM* | 16µM* | -6% | 25
C[C@]12CC[C@H](O)CC1=CCC1C2CC[C@]2(C)C(=O)CC[C@@H]12 (stereo partly drawn) | . | . | 30µM* | 30µM* | 10%[56.1 µM] | .
CC(C)C(=O)Nc1ccc(C(=O)NCc2cccnc2)cc1 | -7% | -3% | ? | ? | 5% | 18
